High-throughput results as filed in PubChem.
KLK7 zymogen act: proKLK7 (human) activation, primary screen; P49862; purified proKLK7, EDANS-DABCYL substrate fluorescence; 100% is mature enzyme control, 0% vehicle; activation, % at 7 µM; hit rate 0.9% among 370,000;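 active = activation above the mean of all tested compounds plus 3 SD, computed per campaign excluding outliers beyond control limits, cut at about 13% in these data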
ADAM17 inh: inhibits human ADAM17; inhibition, % at 6.95 µM; AID 720648; hit rate 0.83% among 370,000; recombinant ADAM17, EDANS/DABCYL FRET peptide cleavage;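 active = inhibition above the mean of compounds lying between control limits plus 3 SD, set per campaign, cut at about 8.5% in these data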;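 note: 0% = DMSO-only wells as the low control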
Target sequence (P78536 215-824 limits assumed): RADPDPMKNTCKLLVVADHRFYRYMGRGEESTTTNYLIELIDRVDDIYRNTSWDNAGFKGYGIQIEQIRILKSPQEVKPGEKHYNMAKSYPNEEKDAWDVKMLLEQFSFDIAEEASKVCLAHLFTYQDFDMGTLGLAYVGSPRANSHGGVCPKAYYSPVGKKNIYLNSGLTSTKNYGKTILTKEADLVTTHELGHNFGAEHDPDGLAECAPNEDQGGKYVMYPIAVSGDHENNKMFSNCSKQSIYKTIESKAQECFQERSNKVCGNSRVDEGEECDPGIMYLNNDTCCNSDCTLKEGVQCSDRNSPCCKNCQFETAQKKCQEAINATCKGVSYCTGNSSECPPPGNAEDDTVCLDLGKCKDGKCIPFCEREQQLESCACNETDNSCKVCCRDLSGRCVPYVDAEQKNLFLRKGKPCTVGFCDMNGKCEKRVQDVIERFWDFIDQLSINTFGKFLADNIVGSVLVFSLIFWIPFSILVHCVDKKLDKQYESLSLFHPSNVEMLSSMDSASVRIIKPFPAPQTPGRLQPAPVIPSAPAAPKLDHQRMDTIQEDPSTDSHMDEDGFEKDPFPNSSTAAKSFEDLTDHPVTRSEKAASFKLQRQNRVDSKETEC
V-ATPase pH: yeast V-ATPase proton transport regulation by pHLuorin. S. cerevisiae, pHLuorin cytosolic pH fluorescence. AID 504577. response, % at 10 µM. hit rate 0.37% among 350,000; in the data active = response mostly above about 7.3%, no sharp cut-off; inactive = mostly below about 5.4%; note: actives read high
ADAM10 inh: inhibits human ADAM10 | AID 720582 | recombinant ADAM10, EDANS/DABCYL FRET peptide cleavage, 3 h | hit rate 0.62% among 370,000 | O14672 | inhibition, % at 7 µM;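 active = inhibition above a per-campaign cutoff equal to the mean of compounds falling between control-based bounds plus 3 SD, cut at about 20% in these data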;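 note: 0% = DMSO wells while the 100% control is not disclosed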
ADAM10 ctr: counter-screen for ADAM17 exosite inhibitors: inhibitors of human ADAM10; shares compounds with ADAM17 inh; recombinant ADAM10, EDANS/DABCYL FRET peptide cleavage, 3 h; inhibition, % at 6.95 µM; hit rate 47% among 2,900;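 active = mean inhibition over the triplicate runs exceeds the activity threshold set in the earlier primary screen, cut at about 20% in these data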;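 note: 0% = DMSO wells and 100% = marimastat wells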
ADAM17 confirm: human ADAM17 inhibition, confirmation. shares compounds with ADAM17 inh. hit rate 65% among 2,900. inhibition, % at 6.95 µM. recombinant ADAM17, EDANS/DABCYL QFRET peptide cleavage;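 active = mean inhibition across replicates above the hit cutoff set in the primary screen, cut at about 8.5% in these data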;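 note: 0% = DMSO wells and 100% = marimastat wells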
Starred values were filed as active, the others as inactive; . = no result shown. This is a sample that favours compounds with a hit; in the whole collection about 2.3% have one here.

SMILES	KLK7 zymogen act	ADAM17 inh	V-ATPase pH	ADAM10 inh	ADAM10 ctr	ADAM17 confirm
O=C(O)c1cccc(NC(=S)N/N=C/c2ccccc2OCc2cccc(Br)c2)c1	-0.3	-3.0	-1.1	-3.8	.	.
COc1cc2c(cc1OC)C(c1c(-c3c(Cl)cccc3Cl)noc1C)=NCC2	8.6	-21.9	-0.7	-58.0	.	.
COc1cc(/C=C/C(=O)Nc2ccc(C(C)=O)cc2)cc(OC)c1OC	-0.7	-5.2	1.9	-24.4	.	.
CC(C)Oc1cc(NC(=O)CS(=O)CC(=O)Nc2cccc(C(F)(F)F)c2)c(Cl)cc1Cl (stereo not given)	-0.5	9.2*	4.4	17.9	31.0*	15.8*
Cc1cc(C)c(NC(=O)c2cn3c4c(c(N5CCN(C)CC5)c(F)cc4c2=O)OCC3C)c(C)c1 (stereo not given)	1.7	-84.0	-0.8	-335.3	.	.
Cc1cc(C)n(CCc2nc(-c3ccc(C(C)(C)C)cc3)cs2)n1	0.1	12.3*	0.7	19.0	14.3	11.4*
CCCC1CCC2(CC1)CCC2OC(=S)Nc1ccccc1OC (stereo not given)	.	-4.0	.	-6.1	.	.
Cc1ccc(C(=O)NC(=S)/C=C2\N(C)c3ccccc3C2(C)C)cc1	0.7	17.5*	3.3	16.5	26.5*	13.4*
CC/C(C)=N/Nc1nc2c(c(=O)[nH]c(=O)n2C)n1Cc1ccccc1	-0.1	9.1*	-0.5	13.9	4.6	3.4
CCOC(=O)N[C@H](C(=O)N1CCC[C@H]1C(=O)NCCc1ccccc1Cl)C1CCCCC1	0.1	-1.3	.	-4.2	.	.
CCOc1cc(S(=O)(=O)n2cc(-c3ccc(F)cc3)c(N)n2)cc(OCC)c1OCC	-0.2	10.9*	0.0	17.8	30.6*	17.5*
O=C(NCc1ccccc1Cl)c1nnc(CS(=O)(=O)c2ccccc2)o1	-0.6	10.9*	-0.9	17.2	-1.5	-0.6
C[C@@H]1Cc2cc(O)cc(O)c2C(=O)O1	-0.1	-3.5	.	3.0	.	.
CCN(CC)S(=O)(=O)c1cccc(NC(=O)CCSc2ccc(Cl)cc2)c1	0.4	9.2*	-2.3	10.1	37.1*	17.3*
C[C@H](CO)N1C[C@H](C)[C@@H](CN(C)C(=O)c2ccc(F)cc2)Oc2cc(Br)ccc2S1(=O)=O	-0.1	1.2	3.1	-12.7	.	.
O=C(CSc1nnc(-c2cccnc2)n1-c1ccc(Cl)cc1)Nc1ccccc1-c1ccccc1	0.7	2.2	.	6.2	.	.
CCCCCC(CC(=O)NO)C(=O)NC(C(=O)N1CCCC1CO)C(C)C (stereo not given)	0.1	51.1*	3.5	.	.	63.7*
Cc1cc(C)c(C)c(S(=O)(=O)N2CCC(C(=O)NCc3cccs3)CC2)c1C	-0.1	8.8*	.	12.6	4.2	1.0
Clc1ccc(Nc2ncnc3c2cnn3-c2ccccc2)cc1	0.3	-3.1	-0.7	-19.4	.	.
CCn1c(CC(=O)Nc2cccc(OC)c2)nnc1SCC(=O)N1CCN(c2ccccc2)CC1	-0.3	12.4*	-2.1	3.9	30.4*	18.4*
Clc1ccc(OCCOCCOc2cccc3cccnc23)c(Br)c1	0.5	8.9*	-0.8	13.4	12.0	12.5*
OC(c1cccc(Cl)c1)c1nc(/C=C/c2ccc(C(F)(F)F)cc2)cs1 (stereo not given)	0.1	11.8*	.	16.1	1.5	6.3
Cc1ccsc1C=Nn1c(-c2n[nH]c3c2CCC3)n[nH]c1=S	0.3	-1.5	.	-2.9	.	.
O=[N+]([O-])c1ccc(Nc2ccc(F)cc2)nc1	-0.5	10.0*	-0.8	2.6	3.0	4.8
CN1[C@@H](Cc2ccccc2)COc2cccc(N3CCCC3)c2S1(=O)=O	0.4	0.1	.	3.6	.	.
SMILES	KLK7 zymogen act	ADAM17 inh	V-ATPase pH	ADAM10 inh	ADAM10 ctr	ADAM17 confirm
O=S1(=O)CCN2C(c3ccc4c(c3)CCCC4)=CSC2=N1	-0.3	8.7*	4.2	7.9	23.5*	11.6*
O=C(Nc1cccc(Cl)c1)c1ccc(F)c(S(=O)(=O)NCc2ccc3c(c2)OCO3)c1	0.6	8.7*	0.0	17.6	24.3*	12.9*
COC(=O)[C@]12C[C@H](CC(=O)NCc3cccc(C(F)(F)F)c3)C(=O)N(CCC3=CCCCC3)C1=C[C@H](COCc1ccccc1)O[C@@H]2C	-0.2	4.0	.	-1.2	.	.
O=C1c2ccccc2/C(=C\c2ccc(Br)nc2)N1c1ccccc1	0.0	-4.8	.	-18.9	.	.
O=C1C2CCCN2C(=O)N1CCCCN1CCN(c2cccc(Cl)c2)CC1 (stereo not given)	0.3	-3.2	0.3	-1.4	.	.
Cc1cc(Cl)ccc1OCC(=O)OCC(=O)Nc1ccc(F)c([N+](=O)[O-])c1	-0.4	9.0*	-3.5	16.7	42.7*	18.0*
Oc1ccc(C[C@H]2CNC(=S)N2CC2CCCN2C[C@H](Cc2ccc(O)cc2)N2C[C@H](Cc3ccc(O)cc3)N(CC3CCCCCC3)C2=S)cc1 (stereo not given in full)	-0.3	9.2*	1.5	22.6*	30.6*	18.4*
CCOc1cc(C(c2c(C)[nH][nH]c2=O)c2c(C)[nH][nH]c2=O)cc([N+](=O)[O-])c1O	-0.3	-0.1	-0.3	-0.9	.	.
O=C(NCCc1ccc(Cl)cc1)Nc1ccc(Cl)cc1	-0.6	-2.9	1.8	-0.8	.	.
CCN1CCN(Cc2c(O)ccc3c(=O)c(-c4ccc(OC)c(OC)c4)c(C)oc23)CC1	11.1	-139.8	-2.0	-391.1	.	.
C[C@H]1[C@H](NC(=O)c2cccc(C(F)(F)F)c2)CC[C@@]23CCCN2C(=O)CCC[C@@H]13	.	0.4	.	1.9	.	.
Clc1ccc2[nH]cc(-c3nnnn3-c3ccccc3)c2c1	-0.7	8.9*	2.4	15.9	28.5*	15.9*
CCN1C(=O)N[C@@H](CCc2ccccc2)[C@@H](C(=O)OC)[C@H]1C	0.7	9.8*	13.7	-1.0	6.5	7.2
CC(=O)OC12CCCN(C1)/C(=C/c1cccc(Cl)c1)C2 (stereo not given)	-0.4	-5.9	.	2.7	.	.
Cc1ncc([N+](=O)[O-])n1CC(=O)N/N=C/c1ccccc1F	0.2	9.9*	-1.7	11.8	4.7	3.0
CCCOc1ccccc1C(=O)N(Cc1cccs1)C1CCS(=O)(=O)C1 (stereo not given)	-0.1	10.5*	-0.5	11.2	9.8	8.2
Clc1ccc2ncc(-c3nnnn3-c3ccccc3)c(-c3ccccc3)c2c1	0.9	-2.6	2.8	3.0	.	.
O=C(NCCCCC(NC(=O)c1ccccc1)C(=O)O)OCc1ccccc1 (stereo not given)	0.0	-2.8	.	-0.9	.	.
CN1CCN(S(=O)(=O)c2ccc(NC(=O)Nc3cccc(Cl)c3)cc2)CC1	-0.1	-2.0	1.7	2.4	.	.
CCOC(=O)c1c(NC(=O)C2C3C=CC(CC3)C2C(=O)O)sc(C)c1C (stereo not given)	-0.1	9.1*	2.3	1.9	-11.7	0.3
COc1cc2c(cc1OC)C(c1c(Cl)cccc1Cl)=NCC2	3.6	1.1	.	-15.0	.	.
CN(C)c1cccc2c(S(=O)(=O)NCC3CCN(C(=O)C(=O)c4cccs4)CC3)cccc12	-0.7	-1.7	.	-27.5	.	.
O=[N+]([O-])c1ccc(-c2cnc(SC(c3ccccc3)c3ccccc3)[nH]2)cc1	-0.9	10.0*	-2.5	17.0	33.5*	13.9*
